# Laboratory results published in ChEMBL document CHEMBL1156829.
# In all, about 5,400 compounds were measured (“IFI”: median about 2, highest 2% from about 22 on). Only a selection was taken, and the highest values are over-represented in it overall.
# Assay: NOVARTIS: Inhibition Frequency Index (IFI) - the number of HTS assays where a compound showed > 50% inhibition/induction, expressed as a percentage of the number of assays in which the compound was tested.
# Assay type: functional
row,Structure (SMILES),IFI [%]
1,O=C(NNC(=O)c1csnn1)c1ccc(C(F)(F)F)cc1,3
2,CCN(CC)S(=O)(=O)c1ccc(C(=O)c2c(C)c(C(=O)C(F)(F)F)c3ccccn23)cc1,3.12
3,CCc1cc2c(cc1-c1csc(NC(=N)N)n1)C(C)(C)CCC2(C)C,5.16
4,Cc1ccc(CN2C3CCCC2CC(NC(=O)Nc2cccc(F)c2)C3)cc1 (stereo not given),1.32
5,CC(=O)OC1(C)CC(C)C(=O)C(C(O)CC2CC(=O)NC(=O)C2)C1 (stereo not given),22.6
6,OCCC1CN(Cc2cccc(Cl)c2)CCN1Cc1ccccc1 (stereo not given),7.69
7,COC(=O)[C@]1(C)CC[C@]2(C)CC[C@]3(C)C4=CC=C5C(=CC(=O)C(O)=C5C)[C@]4(C)CC[C@@]3(C)[C@@H]2C1,21.4
8,C=C[C@H]1CN2CC[C@H]1C[C@H]2[C@H](OC(=O)c1cccc([N+](=O)[O-])c1)c1ccnc2ccccc12,0.926
9,Cc1nc(Oc2ccc3ccc(=O)oc3c2)c2c3c(sc2n1)CCCCC3,0
10,COC1=CC(C)=C[C@@H](C)[C@@H](O)[C@H](C)CC(C)=CC=C[C@H](OC)[C@@H](C(C)C(O)[C@H](C)[C@@]2(O)C[C@@H](O)[C@H](C)[C@@H](C(C)C)O2)OC1=O (stereo not given in full),19.6
11,c1ccc(CCNC2CCN(Cc3ccccc3)CC2)cc1,0
12,C=C[C@H]1CN2CC[C@H]1C[C@H]2[C@H](OC(C)=O)c1ccnc2ccccc12,1.89
13,Cc1nc2ccccc2c(=O)n1-c1ccc([N+](=O)[O-])cc1,0
14,COc1ccc(C=NNc2ccnc3cc(Cl)ccc23)cc1,4.8
15,CCC(C)N1CCN(Cc2cccc(OC)c2OC)CC1 (stereo not given),3.17
16,C=CC12CCN(CC1)C(C(O)c1ccnc3ccc(OC)cc13)C2 (stereo not given),0
17,CC(C)[C@@]1(NC(=O)[C@@H]2C[C@@H]3c4cccc5[nH]cc(c45)C[C@H]3N(C)C2)O[C@@]2(O)[C@@H]3CCCN3C(=O)[C@H](CC3CCCCC3)N2C1=O,9.52
18,CCC(C)(O)C(=O)O[C@H]1C(=O)OC2CC3C(C)=C[C@H](O)[C@@H](O)[C@]3(C)C3C24CO[C@]3(O)[C@H](O)[C@H](C)C14 (stereo not given in full),7.69
19,CC(C)N1CC=C(c2c[nH]c3ccccc23)CC1,0
20,CC(=O)N(C1=C(N(C)C)C(=O)c2ccccc2C1=O)c1ccc(Cl)cc1,0
21,C=CC1CN2CCC1CC2C(OC(=O)C1CC1)c1ccnc2ccccc12 (stereo not given),0
22,C=CC1(O)CN2CCC1CC2[C@@H](O)c1ccnc2ccc(OC)cc12 (stereo not given in full),3.57

row,Structure (SMILES),IFI [%]
1,CC(=O)O[C@]1(C(C)=O)CCC2C3C=CC4=CC(=O)CC[C@]4(C)C3CC[C@@]21C (stereo not given in full),2.33
2,CC=C[C@H]1O[C@@](O)([C@@H](C)C(O)C(C)[C@H]2OC(=O)C(OC)=CC(C)=C[C@@H](C)[C@H](O)C(CC)[C@@H](O)[C@H](C)CC(C)=CC=C[C@@H]2OC)C[C@@H](O[C@H]2C[C@@H](O)[C@H](OC(N)=O)[C@@H](C)O2)[C@@H]1C (stereo not given in full),17.5
3,COc1cc(CN2CC3CC(C2)c2cccc(=O)n2C3)ccc1O (stereo not given),0
4,CC1CC(C)CC(C)C(O)C(C#N)=CC=CCC(C2CCCC2C(=O)O)OC(=O)CC(O)C(C)C1 (stereo not given),25.8
5,CCN1C(=O)N(CC(N)=O)C(=O)C12CCN(Cc1ccc(N(C)c3ccccc3)cc1)CC2,3.85
6,C=CC1CN2CCC1CC2[C@H](c1ccnc2ccccc12)S(=O)(=O)O (stereo not given in full),0
7,C=CC1CN2CCC1C(C(O)c1ccnc3ccc(OC)cc13)C2 (stereo not given),2.29
8,CN1C[C@@H](CSc2ccccn2)C=C2c3cccc4[nH]cc(c34)C[C@H]21,4.88
9,Cc1n(-c2ccccc2)c2c([n+]1C)C(=O)c1ccccc1C2=O,33.3
10,Cc1c2ccccc2c(C)c2ccccc12,3.76
11,CC1(C)CN=C(NCc2ccccc2Cl)S1,0
12,CNC1CC2OC(C)(C1OC)n1c3ccccc3c3c4c(c5c6ccccc6n2c5c31)C(=O)NC4O (stereo not given),28.6
13,O=C(Nc1ccc(Oc2ccc(OC(F)(F)F)cc2)cc1)C1CC1,1.57
14,COc1ccccc1N1CCN(Cc2cc(C)c(C)cc2O)CC1,2.94
15,COc1ccc(C(Cc2ccccc2)NC2CN3CCC2CC3)cc1 (stereo not given),0
16,CC(Cc1ccccc1)NCc1ccccc1O (stereo not given),3.12
17,CC[C@H]1CN2CCc3cc(OC)c(OC)cc3[C@@H]2C[C@@H]1C[C@@H]1NCCc2cc(OC)c(OC)cc21,37
18,CC1=CC[C@@H](/C(C)=C/c2csc(C)n2)OC(=O)C[C@H](O)C(C)(C)C(=O)[C@H](C)[C@@H](O)[C@@H](C)CCC1,5.66
19,CN1CCN(c2nc(Cl)nc3[nH]cnc23)CC1,0.699
20,COc1ccc(NC2=C(N3CCCCC3)C(=O)c3ccccc3C2=O)cc1,18.7
21,CC(=O)N(C1=C(N(C)C)C(=O)c2ccccc2C1=O)c1cccc(F)c1,15.4
22,CO/C(=C\C(N)=O)C(C)C(/C=C/c1csc(-c2csc(C(C)/C=C/C=C/C(C)C)n2)n1)OC (stereo not given),11.5

row,Structure (SMILES),IFI [%]
1,CNCC(O)c1ccc(Cl)c(Cl)c1 (stereo not given),0
2,C/C(=C\c1csc(C)n1)[C@@H]1C[C@@H]2O[C@@H]2CCC[C@H](C)C(O)[C@@H](C)C(=O)C(C)(C)[C@@H](O)CC(=O)O1 (stereo not given in full),6.9
3,CCN1CCC(N2CCC(n3c(Cc4ccccc4OC)nc4cc(F)ccc43)CC2)CC1,1.7
4,C=CC1CN2CCC1CC2C(OC(=O)c1ccco1)c1ccnc2ccccc12 (stereo not given),0
5,Nc1ccc(C(=O)NN=Cc2cccc([N+](=O)[O-])c2)cc1,0
6,OC1(c2ccc(Br)cc2)CCN(C2CCN(CCc3ccccc3)CC2)CC1,4.1
7,O=C(CCl)Nc1ccc(Cl)cc1,3.54
8,CO[C@H]1[C@H](C)[C@@H]([C@H]2CC[C@H]([C@@H]3CC[C@H]([C@@]4(C)O[C@]5(O[C@H](C[C@@H]6O[C@](O)([C@@H](C)C(=O)O)[C@@H](C)[C@H](O[C@H]7CC[C@H](OC)[C@@H](C)O7)[C@@]6(C)OC)C[C@@H](OC)[C@H]5C)[C@H](C)[C@H]4OC)O3)O2)O[C@](C)(O)[C@@H]1C,15.5
9,CCn1nc(/C=C/c2ccccc2)nc2c(=O)n(C)c(=O)nc1-2,16.7
10,CCC1CN2CCc3cc(OC)c(OC)cc3C2CC1CC1NCCc2cc(OC)c(OC)cc21 (stereo not given),33.3
11,COc1cc2c(cc1O)CC[n+]1cc3c(OC)c(OC)ccc3cc1-2,0
12,CC(=O)N(C1=C(N(C)C)C(=O)c2ccccc2C1=O)c1cccc(Cl)c1,7.14
13,O=C1c2ccccc2-c2nc3nnnn3nc21,42.9
14,COc1ccc(C[C@H]2NC[C@H](O)[C@H]2OC(C)=O)cc1,33.6
15,Clc1cccc(CNC2CCN(CCc3ccccc3)CC2)c1,0.781
16,CC[C@H]1CN2CC[C@@H]1C[C@@H]2[C@@H](O)c1ccnc2ccc(OC)cc12,2.16
17,Cn1ncnc2c(=O)n(C)c(=O)nc1-2,26.7
18,Cc1cc(N(C)C)cc(C)[n+]1OC(=O)N(c1ccccc1)c1ccccc1,16.7
19,COc1cc2c(O[C@@H]3O[C@H](CO)[C@@H](O)[C@H](O)[C@H]3O)c3c(c(-c4ccc5c(c4)OCO5)c2cc1OC)C(=O)OC3,12.4
20,Oc1ccccc1C=Nc1ccccc1[Te]c1ccccc1N=Cc1ccccc1O,8.21
21,C[C@@H]1C[C@@H](C)C(=O)[C@@H](C(O)CC2CC(=O)NC(=O)C2)C1 (stereo not given in full),23.4
22,CC=C[C@H]1O[C@@](O)([C@H](C)C(O)C(C)[C@@H]2OC(=O)C(OC)=CC(C)=C[C@H](C)[C@H](O)[C@H](CC)[C@H](O)C(C)CC(C)=CC=C[C@H]2OC)C[C@@H](O[C@@H]2C[C@H](O)[C@@H](OC(N)=O)[C@H](C)O2)[C@@H]1C (stereo not given in full),15

row,Structure (SMILES),IFI [%]
1,NC(=O)Oc1ccc(Cc2ccccc2)cc1,0
2,Cc1nc2c(=O)n(C)c(=O)nc-2n(C)n1,25
3,COc1ccccc1-n1c(/C=C/c2cc(Br)ccc2O)nc2ccccc2c1=O,8.06
4,CCCC[C@@H](C)C(O)[C@H]1C(=O)N[C@@H](CC)C(=O)N(C)CC(=O)N(C)[C@@H](CC(C)C)C(=O)N[C@@H](C(C)C)C(=O)N(C)[C@@H](CC(C)C)C(=O)N[C@@H](C)C(=O)N[C@@H](C)C(=O)N(C)[C@@H](CC(C)C)C(=O)N(C)[C@@H](CC(C)C)C(=O)N(C)[C@@H](C(C)C)C(=O)N1C (stereo not given in full),3.45
5,O=C(NNC(=O)c1csnn1)c1ccc(Cl)cc1,1
6,COc1cc2c3c(c4cc(OC)c(OC)cc4c2cc1OC)CN1CCC[C@@H]1C3,5.26
7,CC1OC(=O)C(C(C)C)NC(=O)C(C(C)C)OC(=O)C(C(C)C)NC(=O)C(C)OC(=O)C(C(C)C)NC(=O)C(C(C)C)OC(=O)C(C(C)C)NC(=O)C(C)OC(=O)C(C(C)C)NC(=O)C(C(C)C)OC(=O)C(C(C)C)NC1=O (stereo not given),27.7
8,CC[C@@H]1CN2CC[C@H]1C[C@H]2[C@H](O)c1ccnc2ccc(OC)cc12,1.32
9,CC[C@H]1CN2CCc3cc(OC)c(OC)cc3[C@@H]2C[C@@H]1C[C@H]1NCCc2cc(OC)c(OC)cc21,23.8
10,CCCCCCCCCCCCn1ccc(=N)cc1,15.4
11,COc1ccc(Cn2cccc(C(=O)Nc3ccc(OC)cc3)c2=O)cc1,5.26
12,CC[C@H]1CN2CCc3cc(OC)c(OC)cc3[C@@H]2C[C@@H]1C[C@H]1NCCc2cc(O)c(OC)cc21,32.3
13,c1ccc(-c2nn(-c3ccccc3)[n+](-c3ccccc3)n2)cc1,11.2
14,O[C@@]1(c2cc3ccccc3s2)CN2CCC1CC2,1.63
15,C[C@@H]1C[C@@H]([C@H](O)CC2CC(=O)NC(=O)C2)C(=O)[C@@H](C)C1,19.7
16,C=C[C@H]1CN2CC[C@H]1C[C@@H]2[C@@H](OC(=O)C(C)C)c1ccnc2ccccc12,1.67
17,C[C@H]1C[C@H](C)C(=O)[C@@H]([C@@H](O)CC2CC(=O)NC(=O)C2)C1,23.9
18,CC(=O)N(C1=C(N(C)C)C(=O)c2ccccc2C1=O)c1ccc(F)c(F)c1,23.1
19,CCOC(=O)CN(N=O)C1=C(N2CC2)C(=O)c2ccccc2C1=O,30.8
